Laboratory results reported in PubChem BioAssay (NCATS).
Records with an inconclusive call do not appear. Active and inactive are the calls of the source. Unless noted, the call rests on the fitted dose curve; in most records, active means well fitted curve in the direction sought with a large enough effect; inconclusive means small, poorly fitted or top-dose-only effect, or another doubt; inactive means no such curve, though single readings can be large; an effect the other way counts as inactive or inconclusive.

Key:
[1] = qHTS to identify inhibitors of the type 1 interferon - major histocompatibility complex class I in skeletal muscle: primary screen against the NCATS LOPAC collection (AID 1347405);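 further: human myoblasts with HiBiT tag on endogenous HLA-B stimulated by IFN-beta; lytic HiBiT luminescence reporting HLA-B protein level; on the % scale 0 is the no-effect control and ±100 the full control effect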
Summary of the method: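 HLA-B HiBiT myoblasts, IFN-b 4 ng/ml, dexamethasone-free medium; compounds 7-pt 1:4.3 titration, top 46 uM final; 24 h at 37 C; Nano-Glo HiBiT lytic reagent, 10 min RT, luminescence.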

[2] = qHTS to identify inhibitors of the type 1 interferon - major histocompatibility complex class I in skeletal muscle: primary screen against the NCATS Pharmaceutical Collection (AID 1347407);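 further: luminescence of HiBiT knocked into endogenous HLA-B as interferon-induced MHC class I level; on the % scale 0 is the no-effect control and ±100 the full control effect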
Summary of the method: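 HLA-B HiBiT myoblasts, dexamethasone-free growth medium + 4 ng/ml IFN-b; compounds pinned 1 h after seeding, […] from 46 uM; 24 h, 37 C, 5% CO2; lytic HiBiT detection, 10 min RT, luminescence.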

[3] = qHTS for inhibitors of adenylyl cyclases using a fission yeast platform: a pilot screen against the NCATS LOPAC library (AID 1347410);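 further: plate controls were DMSO vehicle for no effect and DPI positive control for full effect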
Summary of the method: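 Read-out: fbp1-GFP fluorescence by laser scanning cytometry (488 nm laser), a gain of signal when AC/cAMP-PKA signalling is inhibited. Strain CHP2027 expressing AC9, GNAS and PDE4D2; compounds at up to 57 µM; 18 h, 30C.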

[4] = qHTS to identify inhibitors of the type 1 interferon - major histocompatibility complex class I in skeletal muscle: primary screen against the NCATS Mechanism Interrogation Plate v5.0 (MIPE) Libary (AID 1347411);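 further: plate controls were vehicle for no effect and reference inhibitor for full effect; nearly all actives have a fitted effect of over 65% in size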
Summary of the method: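 HLA-B HiBit myoblasts, dexamethasone-free medium + 4 ng/ml IFN-b, 24 h compound, 11-pt 1:3 from 46 uM final. Readout: Nano-Glo HiBiT lytic luminescence after 10 min lysis, RT.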

[5] = biological target: Protein phosphatase 1D (Homo sapiens) (UniProt O15297); assay: RapidFire Mass Spectrometry qHTS Assay for Modulators of WT P53-Induced Phosphatase 1 (WIP1) (AID 1347424);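 further: amount of dephosphorylated VEPPL-S-QETFS peptide product formed by WIP1; series mostly up to about 63 µM; plate controls were DMSO wells for no effect and GSK830371 inhibitor control at 10 µM for full effect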
Summary of the method: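 RapidFire mass spectrometry measured dephosphorylated peptide after 5 min room-temperature reaction of 2 uM VEPPL-pS-QETFS with 10 nM WIP1 (50 mM Tris-HCl pH 7.5, 30 mM MgCl2, 0.1 mM EGTA, BSA), following 1 hr compound preincubation; 1 uM isotope-labelled product standard.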

[6] = biological target: Protein phosphatase 1D (Homo sapiens) (UniProt O15297); assay: Rhodamine-PBP qHTS Assay for Modulators of WT P53-Induced Phosphatase 1 (WIP1) (AID 1347425); further: % of control where 0% means no effect
Summary of the method: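 Steps: enzyme with Rh-PBP sensor and compounds, room-temperature incubation of 1 hr, baseline read, addition of VEPPL-pS-QETFS (10 uM final), kinetic fluorescence reads at 525/598 nm. Activity equals final minus baseline signal.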

[7] = Validation qHTS assay for inhibitors of Activation Induced Cytidine Deaminase (AID): UDG Counterscreen signal (AID 1347427); further: 0% is about no effect
Summary of the method: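 Fluorescence at 560 nm excitation, 665 nm emission reports UDG signal after 250 mM NaOH (2x) addition and 30 min. Enzymes (AID 1 uM, UDG 2 U/mL, at 4/3x) preincubated 10 min with compound, then 4 h with 4x 250 nM DJC20/DJC23 substrate at room temperature.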

[8] = biological target: Single-stranded DNA cytosine deaminase (Homo sapiens) (UniProt Q9GZX7); assay: Validation qHTS assay for inhibitors of Activation Induced Cytidine Deaminase (AID): AID signal (AID 1347429); further: on the % scale 0 is the no-effect control and ±100 the full control effect
Summary of the method: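 AID+UDG coupled FRET deamination; cpds up to 114 uM final; DJC20/DJC23 substrate, 4 hr RT; NaOH stop, 30 min RT; read Ex 540/Em 590.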

[9] = Primary qHTS for inhibitors of SARS-S pseudo-typed particle cell entry (AID 1479145; calls by dose curve; further: nearly all actives have a fitted effect of over 45% in size)
[10] = Primary qHTS for Huh7 cytotoxicity: counterscreen for inhibitors of MERS-S pseudotyped particle cell entry (AID 1479147; calls by dose curve)
[11] = Primary qHTS for inhibitors of MERS-S pseudo-typed particle cell entry (AID 1479149; calls by dose curve; further: nearly all actives have a fitted effect of over 60% in size)
[12] = Primary qHTS for Vero E6 cytotoxicity: counterscreen for inhibitors of SARS-S pseudo-typed particle cell entry (AID 1479150; calls by dose curve)
[13] = qHTS for inhibitors of Rabies Virus screened against the NCATS CANVASS Library (AID 1347402; calls by dose curve; further: series mostly up to about 46 µM; 0% is about no effect)
[14] = Secretion counterscreen for inhibitors of the SERCaMP assay screened against the NCATS CANVASS Library (AID 1347390);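 further: light from luciferase secreted into medium read as a measure of general secretion; series mostly up to about 77 µM; on the % scale 0 is the no-effect control and ±100 the full control effect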
Summary of the method: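 Luminescence from constitutively secreted GLuc in SH-SY5Y-GLuc STOP cells, read after coelenterazine addition, served as read-out. Compounds tested 0.001 - 77 uM for 20 h at 37C; Brefeldin A as positive control.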

[15] = qHTS for activators of Nrf2/ARE signaling pathway screened against the NCATS CANVASS Library (AID 1347391); further: 0% is about no effect; nearly all actives have a fitted effect of over 60% in size
Summary of the method: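 HepG2 ARE-bla; cpd 11-pt qHTS, 16 h 37C/5% CO2; CCF4 substrate 2 h RT; read ex 405 / em 460 + 530 nm. Viability by CellTiter-Glo luminescence, 30 min RT.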

[16] = qHTS for activators of dead-cell proteases activity screened against the NCATS CANVASS Library (AID 1347392);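 further: luminescence from protease leaking out of membrane-damaged cells cleaving impermeant substrate; 0% is about no effect; rising signal means more cytotoxicity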
Summary of the method: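 Luminescent dead-cell protease readout (AAF-aminoluciferin, 15 min, room temperature) after 5 h compound treatment of HepG2 cells (2000/well, pre-attached 18 h). Eleven concentrations.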

[17] = Vero-766 cells viability qHTS against the NCATS CANVASS Library: Counterscreen for Zika virus inhibition assay (AID 1347394); further: series mostly up to about 46 µM; on the % scale 0 is the no-effect control and ±100 the full control effect; nearly all actives have a fitted effect of over 60% in size
Summary of the method: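 CellTiter-Glo luminescence, lower signal indicating cytotoxicity. Vero 766 cells without Zika virus, 1000 cells/well, plated overnight, then treated 72 h at 37C across an 11-point series.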

[18] = qHTS for inhibitors of Wild type Zika virus screened against the NCATS CANVASS Library (AID 1347396)
Summary of the method: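 Using ATP-based luminescence (CellTiter Glo), this screen scores rescue of Vero 766 cells from wild-type Zika killing at 72 h post-infection. Compounds are tested in a concentration series.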

[19] = Viability qHTS for inhibitors of the SERCaMP assay screened against the NCATS CANVASS Library (AID 1347400); further: series mostly up to about 92 µM; on the % scale 0 is the no-effect control and ±100 the full control effect; nearly all actives have a fitted effect of over 70% in size
Summary of the method: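 CellTiter-Glo luminescence readout after 48 h compound exposure (11-pnt qHTS series) of SH-SY5Y-GLuc SERCaMP MJH297 cells seeded at 1000 cells/well; bortezomib positive control.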

[20] = Redox Reaction Profiling qHTS: Assay Interference Panel against the NCATS CANVASS Library (AID 1347401);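 further: 100% = activation by 2 µM chloranil control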
Summary of the method: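 Redox-cycling liability assessed as DTT-driven conversion of resazurin (5 uM, with 200 uM DTT, HEPES pH 7.3) to fluorescent resorufin. Fluorescence at 525/598 nm measured initially and after 15 min dark incubation.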

Chain of Single-stranded DNA cytosine deaminase (Homo sapiens) (Q9GZX7 whole entry, looked up): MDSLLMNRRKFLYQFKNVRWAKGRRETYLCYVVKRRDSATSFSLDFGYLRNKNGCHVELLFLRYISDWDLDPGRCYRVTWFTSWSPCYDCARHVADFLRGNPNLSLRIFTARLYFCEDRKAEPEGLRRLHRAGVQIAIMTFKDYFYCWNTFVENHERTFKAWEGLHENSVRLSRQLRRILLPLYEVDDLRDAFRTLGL
Chain of Protein phosphatase 1D (Homo sapiens) (O15297 whole entry, looked up): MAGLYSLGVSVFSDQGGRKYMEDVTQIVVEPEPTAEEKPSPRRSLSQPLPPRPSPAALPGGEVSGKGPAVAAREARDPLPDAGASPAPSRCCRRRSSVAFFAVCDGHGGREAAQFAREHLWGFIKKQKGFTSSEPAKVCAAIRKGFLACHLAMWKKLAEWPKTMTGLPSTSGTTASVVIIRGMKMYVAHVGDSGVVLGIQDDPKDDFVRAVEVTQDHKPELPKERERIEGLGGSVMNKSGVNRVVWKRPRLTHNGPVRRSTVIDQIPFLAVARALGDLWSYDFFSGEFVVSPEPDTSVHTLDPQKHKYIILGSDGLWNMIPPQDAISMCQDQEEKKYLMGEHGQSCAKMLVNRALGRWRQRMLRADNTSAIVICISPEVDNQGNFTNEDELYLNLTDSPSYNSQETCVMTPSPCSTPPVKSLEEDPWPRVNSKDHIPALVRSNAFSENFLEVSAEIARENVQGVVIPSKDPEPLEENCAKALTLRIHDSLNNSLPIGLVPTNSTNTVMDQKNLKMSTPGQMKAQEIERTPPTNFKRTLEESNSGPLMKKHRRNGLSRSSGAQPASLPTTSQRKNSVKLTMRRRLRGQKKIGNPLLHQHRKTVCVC

CCC1(c2ccc(N)cc2)CCC(=O)NC1=O (stereo unspecified)
inactive: outcome [1] | Potency [2] | outcome [3] | Potency [4] | Potency [5] | outcome [6] | outcome [7] | outcome [8] | Potency [9] | Potency [10] | Potency [11] | Potency [12]

C[C@H](N)C(=O)c1ccccc1
inactive: Potency [2] | Potency [5] | outcome [6]

CN1C(=O)COc2c(C(=O)NC3CN4CCC3CC4)cc(Cl)cc21 (stereo unspecified)
inactive: Potency [2] | Potency [4] | Potency [5] | outcome [6]

O=C(N/N=C/c1ccc([N+](=O)[O-])o1)c1cc([N+](=O)[O-])cc([N+](=O)[O-])c1O
inactive: Potency [2]

CN1C(=O)CCS(=O)(=O)C1c1ccc(Cl)cc1 (stereo unspecified)
inactive: outcome [1] | Potency [2] | outcome [3] | Potency [4] | Potency [5] | outcome [6] | outcome [7] | outcome [8] | Potency [9] | Potency [10] | Potency [12]

CN(C)CCc1c[nH]c2cccc(OP(=O)(O)O)c12
inactive: Potency [2]

O=c1[nH]oc2c1CCNC2
inactive: outcome [1] | Potency [2] | Potency [5] | outcome [6] | outcome [7] | outcome [8]

CC(NC(C)(C)C)C(=O)c1cccc(Cl)c1 (stereo unspecified)
inactive: outcome [1] | Potency [2] | outcome [3] | Potency [4] | Potency [5] | outcome [6] | outcome [7] | outcome [8] | Potency [9] | Potency [10] | Potency [11] | Potency [12]

CCN[C@H](C)Cc1cccc(C(F)(F)F)c1
inactive: Potency [2] | Potency [5] | outcome [6]

CNCC(=O)c1ccc(O)c(O)c1
inactive: Potency [2] | Potency [5] | outcome [6]

CC(C)(C)NCC(O)c1ccccc1Cl (stereo unspecified)
inactive: outcome [1] | Potency [2] | outcome [3] | Potency [5] | outcome [6] | outcome [7] | outcome [8] | Potency [9] | Potency [10] | Potency [11] | Potency [12]

COc1cc(CCN)cc(OC)c1OC
inactive: Potency [2] | Potency [5] | outcome [6]

C[C@@H]1O[C@@H](OC[C@H]2O[C@@H](Oc3c(-c4ccc(O)c(O)c4)oc4cc(O)cc(O)c4c3=O)[C@H](O)[C@@H](O)[C@@H]2O)[C@H](O)[C@H](O)[C@H]1O
inactive: outcome [13] | Potency [9] | Potency [10] | Potency [11] | Potency [12]

C=C(C)[C@H]1CN[C@H](C(=O)O)[C@H]1CC(=O)O
inactive: outcome [1] | Potency [2] | outcome [3] | Potency [5] | outcome [6] | outcome [7] | outcome [8] | Potency [9] | Potency [10] | Potency [11] | Potency [12]

CCCCCN(C)CCC(O)(P(=O)(O)O)P(=O)(O)O
inactive: outcome [1] | outcome [3] | activity change, negative = inhibition [9] -12.9% [at 11.4 µM] | activity change, negative = cytotoxicity [10] 3.48% [at 11.4 µM] | activity change, negative = inhibition [11] -24.6% [at 11.4 µM] | activity change, negative = cytotoxicity [12] 1.39% [at 11.4 µM]

O=C1c2ccccc2C(=O)C1C(=O)C(c1ccccc1)c1ccccc1
inactive: Potency [2]

NCCc1ccc(O)cc1
inactive: outcome [14] | outcome [15] | outcome [16] | outcome [17] | outcome [18] | outcome [19] | outcome [20] | outcome [1] | Potency [2] | outcome [3] | Potency [5] | outcome [6] | outcome [7] | outcome [8]

CC(Cc1ccccc1)N(C)Cc1ccco1 (stereo unspecified)
inactive: Potency [2] | Potency [5] | outcome [6]

C[C@]12Cc3cn[nH]c3C[C@@H]1CC[C@@H]1[C@@H]2CC[C@@]2(C)[C@H]1CC[C@]2(C)O
inactive: Potency [2] | Potency [4] | Potency [5] | outcome [6]

COC(=O)[C@@H]1[C@H]2C[C@H]3c4[nH]c5ccccc5c4CCN3C[C@@H]2CC[C@@H]1O
inactive: outcome [13] | Potency [9] | Potency [10] | Potency [11] | Potency [12]

O=C(O)c1cc(O)c(O)c(O)c1
inactive: outcome [13] | Potency [9] | Potency [10] | Potency [11] | Potency [12]

O=C(O)CCCc1ccc(N(CCCl)CCCl)cc1
inactive: Potency [2] | Potency [4] | Potency [5] | outcome [6] | outcome [7] | outcome [8] | Potency [10] | Potency [11] | Potency [12]

O=P1(N(CCCl)CCCl)NCCCO1 (stereo unspecified)
inactive: outcome [1] | Potency [2] | outcome [3] | Potency [4] | outcome [6] | outcome [7] | outcome [8] | Potency [9] | Potency [10] | Potency [11] | Potency [12]

O=C(CCCN1CCC2(CC1)C(=O)NCN2c1ccccc1)c1ccc(F)cc1
inactive: outcome [1] | Potency [2] | outcome [3] | Potency [5] | outcome [6] | outcome [7] | outcome [8] | Potency [9]

CC[N+]1(CC)CCC(OC(=O)C(O)(c2ccccc2)c2ccccc2)C1 (stereo unspecified)
inactive: Potency [2] | Potency [5] | outcome [6]

Clc1cccc(SC2CCNCC2)n1
inactive: Potency [2] | Potency [5] | outcome [6]

CCN[C@@H](C)Cc1ccccc1
inactive: Potency [2] | Potency [5] | outcome [6]

CC(C)c1cccc(C(C)C)c1O
inactive: outcome [1] | Potency [2] | outcome [3] | Potency [4] | Potency [5] | outcome [6] | outcome [7] | outcome [8] | Potency [9] | Potency [10] | Potency [11] | Potency [12]

CCCN(CCC)C(=O)Cc1c(-c2ccc(Cl)cc2)nc2ccc(Cl)cn12
inactive: Potency [2] | Potency [5] | outcome [6]
